# Test results from PubChem BioAssay.
# The source made the active and inactive calls. Unless noted, how the calls were made is not given here.
# Columns and labels:
# [1] = compounds binding Alexa647 anti-His antibody – biochemical, small-molecule microarray, 635 nm fluorescence, artefact control for SMM control protein annotation, primary screen (AID 1128); conditions: higher = more signal;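 further: score merges feature fluorescence with signal-to-noise for each printed compound spot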
# [2] = system: Human papillomavirus type 1a E7 protein (residues 1-88); assay: HPV1a E7 small-molecule binders, primary screen, biochemical, small-molecule microarray, residues 1-88, 635 nm (AID 1129); conditions: small-molecule microarray binding, fluorescence 635 nm; higher = more signal
# [3] = molecular target: Focal adhesion kinase 1 (Homo sapiens) (UniProt Q05397); assay: PTK2 protein binding on printed compound slides – biochemical, small-molecule microarray, 635/667 nm fluorescence, BSA, DTT, primary screen (AID 1130); conditions: 635 nm fluorescence, higher = more signal;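 further: composite of spot emission at 667 nm and signal to noise over triplicate slides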
# Sequence of Focal adhesion kinase 1 (Homo sapiens) (Q05397 whole entry, looked up): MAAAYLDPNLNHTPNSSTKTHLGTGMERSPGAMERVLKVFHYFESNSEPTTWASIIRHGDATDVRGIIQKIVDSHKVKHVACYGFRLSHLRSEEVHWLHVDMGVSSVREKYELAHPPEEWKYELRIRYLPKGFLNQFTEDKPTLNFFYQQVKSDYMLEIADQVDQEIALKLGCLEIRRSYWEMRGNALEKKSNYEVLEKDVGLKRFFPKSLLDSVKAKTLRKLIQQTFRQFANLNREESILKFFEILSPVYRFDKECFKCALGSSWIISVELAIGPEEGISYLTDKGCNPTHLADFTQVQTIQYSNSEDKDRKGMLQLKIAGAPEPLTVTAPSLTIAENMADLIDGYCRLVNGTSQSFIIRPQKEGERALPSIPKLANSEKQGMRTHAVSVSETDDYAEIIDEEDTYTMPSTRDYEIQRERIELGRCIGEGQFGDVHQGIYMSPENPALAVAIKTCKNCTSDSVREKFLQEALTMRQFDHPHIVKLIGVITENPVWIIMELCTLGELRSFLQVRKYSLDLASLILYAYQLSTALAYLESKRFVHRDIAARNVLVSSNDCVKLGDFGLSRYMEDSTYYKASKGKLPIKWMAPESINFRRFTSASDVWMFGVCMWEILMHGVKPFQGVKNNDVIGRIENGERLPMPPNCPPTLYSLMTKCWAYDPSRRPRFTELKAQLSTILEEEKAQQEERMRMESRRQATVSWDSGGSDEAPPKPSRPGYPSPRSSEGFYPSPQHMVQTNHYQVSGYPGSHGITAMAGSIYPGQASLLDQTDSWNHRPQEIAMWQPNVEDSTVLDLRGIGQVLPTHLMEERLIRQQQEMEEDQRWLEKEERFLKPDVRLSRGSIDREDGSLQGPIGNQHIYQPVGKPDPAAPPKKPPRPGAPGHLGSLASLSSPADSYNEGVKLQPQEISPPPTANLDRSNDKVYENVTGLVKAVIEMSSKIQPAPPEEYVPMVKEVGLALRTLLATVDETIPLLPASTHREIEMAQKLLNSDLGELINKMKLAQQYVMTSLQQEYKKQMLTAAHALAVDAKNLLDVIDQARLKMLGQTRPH
# [4] = system: Fibrinogen (Alexa647-labelled); assay: Alexa647-fibrinogen binding to printed small molecules – biochemical, small-molecule microarray, 635/667 nm fluorescence, artefact control for SMM control-protein annotation, profiling panel (AID 1131); conditions: fibrinogen-A647 binding fluorescence, higher = more signal;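 further: z-score merges 667 nm fluorescence with per-spot signal-to-noise over triplicate slides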
# [5] = molecular target: Follistatin (Homo sapiens) (UniProt P19883); assay: FST protein binding to printed compounds – biochemical, small-molecule microarray, 635/667 nm fluorescence, primary screen (AID 1132); conditions: 635 nm fluorescence, higher = more signal
# Sequence of Follistatin (Homo sapiens) (P19883 whole entry, looked up): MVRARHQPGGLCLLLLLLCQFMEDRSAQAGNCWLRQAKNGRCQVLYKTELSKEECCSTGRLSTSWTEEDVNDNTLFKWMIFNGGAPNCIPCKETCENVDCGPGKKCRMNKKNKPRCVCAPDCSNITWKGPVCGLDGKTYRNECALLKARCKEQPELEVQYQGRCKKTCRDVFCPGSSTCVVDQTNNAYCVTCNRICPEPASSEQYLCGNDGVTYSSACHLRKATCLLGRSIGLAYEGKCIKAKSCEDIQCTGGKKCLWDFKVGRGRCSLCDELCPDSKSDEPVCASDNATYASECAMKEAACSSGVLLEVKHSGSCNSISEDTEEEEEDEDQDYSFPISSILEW
# [6] = molecular target: Fibroblast growth factor 2 (Homo sapiens) (UniProt P09038); assay: basic fibroblast growth factor binding to printed compounds – biochemical, small-molecule microarray, 635/667 nm fluorescence, primary screen (AID 1133); conditions: FGF2, fluorescence 635/667, higher = more signal
# Sequence of Fibroblast growth factor 2 (Homo sapiens) (P09038 whole entry, looked up): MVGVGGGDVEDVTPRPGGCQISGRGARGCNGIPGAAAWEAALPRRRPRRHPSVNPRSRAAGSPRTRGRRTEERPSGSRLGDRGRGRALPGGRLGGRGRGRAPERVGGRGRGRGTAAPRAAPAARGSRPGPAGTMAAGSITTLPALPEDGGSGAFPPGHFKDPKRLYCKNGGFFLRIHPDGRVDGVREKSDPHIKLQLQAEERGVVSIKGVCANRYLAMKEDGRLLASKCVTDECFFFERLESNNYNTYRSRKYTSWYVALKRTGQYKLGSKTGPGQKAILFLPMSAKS
# [7] = JC-1 mitochondrial potential readout, lung cancer cells – cell-based, A549, JC-1 fluorescence, basal, 24 h, 100 nL, profiling panel (AID 1138); conditions: higher = more signal;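 further: A549 lung adenocarcinoma cells under basal conditions with no added stimulus; test concentration not given here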
# Lefty1 = Lefty1 protein binding to printed compounds – biochemical, small-molecule microarray, 635/667 nm fluorescence, primary screen (AID 1139); conditions: fluorescence 635/667, higher = more signal
# [8] = system: wheat germ agglutinin (Triticum aestivum), Alexa647-labelled; assay: Alexa647-WGA lectin binding to printed small molecules – biochemical, small-molecule microarray, 635/667 nm fluorescence, artefact control for SMM control-protein annotation, profiling panel (AID 1140); conditions: WGA-A647 binding, 635 nm fluorescence, higher = more signal;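 further: score merges 667 nm feature emission with signal to noise over triplicate slides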
# [9] = molecular target: Luciferin 4-monooxygenase (Photinus pyralis) (UniProt P08659); assay: inhibition of purified Photinus pyralis luciferase – biochemical, luminescence, purified enzyme, 2006 set, primary screen (AID 1141); conditions: purified firefly luciferase, SteadyGlo luminescence, 30 min; higher = more signal, called active from +8 up or from −8 down;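 further: cell-free assay with purified firefly luciferase at 100 ng per well in PBS; test concentration not given here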
# Sequence of Luciferin 4-monooxygenase (Photinus pyralis) (P08659 whole entry, looked up): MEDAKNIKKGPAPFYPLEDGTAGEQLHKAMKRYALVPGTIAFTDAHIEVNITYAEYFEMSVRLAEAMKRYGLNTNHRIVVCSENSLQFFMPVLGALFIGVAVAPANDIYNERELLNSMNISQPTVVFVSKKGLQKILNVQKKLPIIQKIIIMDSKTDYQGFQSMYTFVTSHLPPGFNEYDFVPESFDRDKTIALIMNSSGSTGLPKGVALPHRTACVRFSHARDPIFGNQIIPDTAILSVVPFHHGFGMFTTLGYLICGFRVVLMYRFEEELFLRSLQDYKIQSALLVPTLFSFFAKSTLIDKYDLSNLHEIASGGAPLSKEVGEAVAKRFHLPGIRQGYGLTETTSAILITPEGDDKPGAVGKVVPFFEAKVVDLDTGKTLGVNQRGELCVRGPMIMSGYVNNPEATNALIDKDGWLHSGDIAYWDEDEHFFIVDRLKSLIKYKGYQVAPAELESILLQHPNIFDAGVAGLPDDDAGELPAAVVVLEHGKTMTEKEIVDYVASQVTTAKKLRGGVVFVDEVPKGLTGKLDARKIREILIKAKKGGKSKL
# [10] = system: Wnt5a (protein binding on small-molecule microarray); assay: small molecules binding Wnt5a protein – biophysical, small-molecule microarray, 635/667 nm fluorescence, primary screen (AID 1142); conditions: 635 nm fluorescence, higher = more signal;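 further: fluorescence read at 667 nm with signal to noise per printed feature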
# [11] = ATP-based viability of Huh7 replicon cells – cell-based, CellTiter-Glo luminescence, basal, 48 h, cytotoxicity control for HCV replication inhibitor project, primary screen (AID 1143); conditions: higher = more signal, called active from +8 up or from −8 down;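 further: Huh7 hepatoma cells carrying a hepatitis C replication reporter with no stimulus; test concentration not given here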
# [12] = Pseudomonas biofilm growth suppression – PAO1 strain, BacTiter-Glo luminescence, LB-PBS, primary screen (AID 1144); conditions: P. aeruginosa PAO1 biofilm, 12 h, higher = more signal
# [13] = basal CRE-LacZ reporter activity in PC12 – cell-based, unstimulated, primary screen (AID 1145); conditions: no forskolin, luminescence, 4.5 h, higher = more signal, called active from +8 up or from −8 down
# [14] = forskolin-driven CRE-LacZ activity in PC12 – cell-based, CRE-LacZ reporter, forskolin-stimulated, primary screen (AID 1146); conditions: luminescence, 4.5 h, higher = more signal, called active from +8 up or from −8 down;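 further: PC12 cells with 6xCRE LacZ reporter stimulated by forskolin 10 µM; beta-galactosidase reporter signal reflecting CREB driven transcription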
# [15] = molecular target: Streptavidin (Streptomyces avidinii) (UniProt P22629); assay: compounds binding control protein streptavidin – biophysical, small-molecule microarray, 635/667 nm fluorescence, artefact control for SMM compound annotation, primary screen (AID 1147); conditions: higher = more signal;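 further: signal reflects streptavidin binding to arrayed compounds as a control protein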
# Sequence of Streptavidin (Streptomyces avidinii) (P22629 whole entry, looked up): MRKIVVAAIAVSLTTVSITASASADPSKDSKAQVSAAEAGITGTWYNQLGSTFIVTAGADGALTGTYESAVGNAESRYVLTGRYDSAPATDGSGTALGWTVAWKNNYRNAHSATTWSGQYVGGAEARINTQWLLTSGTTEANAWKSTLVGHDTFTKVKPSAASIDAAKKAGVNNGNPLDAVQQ
# [16] = probe aInhba binding on compound microarray – biochemical, small-molecule microarray, 635/667 nm fluorescence, primary screen (AID 1148); conditions: higher = more signal;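 further: score merges 667nm spot fluorescence with signal-to-noise for antibody binding to printed compounds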
# Torsin-1A (Homo sapiens) [17] = molecular target: Torsin-1A (Homo sapiens) (UniProt O14656); assay: TOR1A wild-type binding on microarray – cell lysate, small-molecule microarray, lysate, 635/667 nm, primary screen (AID 1149); conditions: COS7 hTOR1A-WT lysate, 635 nm fluorescence, higher = more signal
# Sequence of Torsin-1A (Homo sapiens) (O14656 whole entry, looked up): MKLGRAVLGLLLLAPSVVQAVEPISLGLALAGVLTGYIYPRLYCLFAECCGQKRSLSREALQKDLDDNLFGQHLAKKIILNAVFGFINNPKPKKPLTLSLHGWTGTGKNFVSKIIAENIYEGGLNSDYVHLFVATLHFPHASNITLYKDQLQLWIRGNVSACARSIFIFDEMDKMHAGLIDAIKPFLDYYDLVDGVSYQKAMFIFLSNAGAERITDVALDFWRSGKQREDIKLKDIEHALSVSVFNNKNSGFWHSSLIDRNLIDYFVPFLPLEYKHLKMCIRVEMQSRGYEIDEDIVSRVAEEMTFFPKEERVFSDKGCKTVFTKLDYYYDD
# Torsin-1A (Homo sapiens) [18] = molecular target: Torsin-1A (Homo sapiens) (UniProt O14656); assay: torsin A mutant lysate binding on microarrays – cell lysate, small-molecule microarray, COS7 lysate, 635/667 nm fluorescence, primary screen (AID 1150); conditions: COS7 hTOR1A mutant lysate, 635 nm fluorescence, higher = more signal;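 further: score pools 667 nm emission and signal to noise measuring lysate protein binding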
# [19] = system: Sonic hedgehog protein (Shh); assay: Sonic hedgehog microarray binding compounds – biochemical, small-molecule microarray, 635/667 nm fluorescence, primary screen (AID 1151); conditions: 635 nm fluorescence, higher = more signal;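 further: Shh protein binding to compounds spotted on small-molecule microarray slides; score combines spot fluorescence intensity with signal-to-noise across triplicate slides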
Structure (SMILES),composite z-score [1],composite z-score [2],composite z-score [3],composite z-score [4],composite z-score [5],composite z-score [6],z-score [7],composite z-score (Lefty1),composite z-score [8],z-score [9],composite z-score [10],z-score [11],z-score [12],z-score [13],z-score [14],composite z-score [15],composite z-score [16],composite z-score (Torsin-1A (Homo sapiens) [17]),composite z-score (Torsin-1A (Homo sapiens) [18]),composite z-score [19]
O=C1C2C=CC(C(O)c3ccc(-c4ccccc4)s3)N(Nc3ccccc3F)C2C(=O)N1c1ccccc1 (stereo not given),1.29,1.21,0.816,0.997,1.18,1.16,-1.12,0.133,0.994,-0.324 (inactive),0.26,0.0093 (inactive),-0.729 (inactive),0.629 (inactive),0.383 (inactive),1.06,-0.205,0.254,0.404,0.433
O=C1OCC=C[C@H]2OC34C=CCN(Cc5ccccc5)C(=O)[C@H]3N(CCCO)C(=O)[C@@H]4[C@@H]12 (stereo not given in full),2.26,0.374,1.14,-0.827,0.397,-0.56,-0.63,1.12,-0.0711,-0.241 (inactive),-0.312,-2.33 (inactive),-1.04 (inactive),-0.899 (inactive),-0.59 (inactive),-0.707,0.222,-0.667,-0.239,1.44
COc1ccc([Si](C)(C)[C@@H]2[C@@H](CCO)O[C@]3(C(=O)N(Cc4cccc(N5CCCCC5=O)c4)c4ccccc43)[C@H]2C)cc1,0.49,1.17,0.0366,0.825,1.01,0.885,-0.425,0.883,0.746,-0.724 (inactive),-0.0438,-7.9 (inactive),0.671 (inactive),15.5 (active),0.456 (inactive),-0.276,-0.024,0.38,0.965,1.27
CN(C)CCCC[C@@H]1NC(=O)[C@@H]2C[C@H](C(=O)NCCCCCCN)[C@H](c3ccc(O)cc3)N2C1=O,0.297,1.19,1.55,0.763,1.35,0.787,-0.729,0.829,0.998,0.37 (inactive),0.346,0.255 (inactive),-0.481 (inactive),-0.122 (inactive),0.208 (inactive),1.19,0.554,0.613,0.901,0.945
CN(C)CCCCNC(=O)[C@@H]1C[C@@H]2C(=O)N[C@@H](CCCCN)C(=O)N2[C@@H]1c1cccc(OCCO)c1,0.117,-0.229,-0.815,-0.581,-0.029,0.554,-0.872,-0.382,-0.13,0.654 (inactive),-0.157,0.0925 (inactive),-0.703 (inactive),-0.805 (inactive),-0.325 (inactive),-0.521,0.245,-1.37,-2.02,0.985
O=C(NCC(O)CO)[C@]1(CCS(=O)(=O)c2ccccc2)N=C(c2ccc(OCCCO)cc2)O[C@@H]1c1ccccc1 (stereo not given in full),1.14,1.27,0.516,0.976,0.866,-0.702,0.439,-1.11,1.54,0.0334 (inactive),0.299,-0.084 (inactive),0.295 (inactive),0.596 (inactive),-0.0842 (inactive),1.03,-0.0567,0.499,1.48,-1.05
COC(=O)[C@@]1(Cc2ccc(F)cc2)[C@H]2c3cc(C(=O)N4CCCC4)n(Cc4ccc(Cl)c(C(F)(F)F)c4)c3C[C@H]2CN1C(=O)c1ccccc1,2.45,1.23,0.777,1.01,1.08,-0.716,0.815,-0.862,1.22,1.18 (inactive),1.99,-2.95 (inactive),0.678 (inactive),0.204 (inactive),1.49 (inactive),2.28,1.35,0.0817,0.51,-0.239
O=C1OCC=C[C@H]2OC34C=CCN(c5ccc6ccccc6c5)C(=O)[C@H]3N(CCO)C(=O)[C@@H]4[C@@H]12 (stereo not given in full),0.0061,-0.785,-0.415,-1.22,-1.05,-2.06,1.51,-0.455,-1.18,-0.646 (inactive),-1.26,-0.168 (inactive),1.89 (inactive),1.14 (inactive),0.492 (inactive),-0.74,-0.0427,-2.04,-2.02,-0.25
CN(C)CCCN1C(=O)[C@@]2(c3ccc([N+](=O)[O-])cc3)CC(=O)N(C3CCCCC3)[C@@H]2c2ccc(CO)cc21,0.0598,-1.05,-0.042,-0.916,0.0687,0.836,-0.493,-0.262,0.12,1.2 (inactive),0.131,-1.79 (inactive),-1.09 (inactive),-0.464 (inactive),-0.477 (inactive),0.161,-0.101,-0.954,-0.288,-0.93
CN(C)CCCCCCNC(=O)[C@@H]1C[C@@H]2C(=O)N[C@@H](Cc3ccccc3)C(=O)N2[C@@H]1c1cccc(OCCO)c1,2.13,1.05,1.81,0.105,0.699,0.886,-0.37,0.729,0.346,-0.0196 (inactive),0.154,0.59 (inactive),0.0305 (inactive),-0.122 (inactive),-1.29 (inactive),0.0978,-0.0209,1.15,0.885,1.28
